# Laboratory results from PubChem BioAssay.
# Activity calls are given as the source filed them.
# What was measured:
# [1] = tested on: Plasmodium falciparum Sir2 (PF13_0152, Sir2A); test: pfSir2 binders on small-molecule microarrays, primary screen, biochemical, small-molecule microarray, 635 nm fluorescence (AID 1098); settings: small-molecule microarray binding, fluorescence 635 nm; higher = more signal;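 also: score merges spot fluorescence intensity with its signal-to-noise ratio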
# [2] = small-molecule microarray binders of probe aDKK1, primary screen, biochemical, biotinylated probe, 635/667 nm fluorescence (AID 1099); settings: higher = more signal;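 also: score merges 667nm spot fluorescence with signal to noise across triplicate slides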
# [3] = small-molecule microarray binders of probe aCHRDL2, primary screen, biochemical, biotinylated probe, 635/667 nm fluorescence (AID 1100); settings: higher = more signal
# [4] = splicing luciferase reporter signal modulators, primary screen, spliceosome inhibition project, cell-based, HEK293, splice +/- reporter (AID 1101); settings: luminescence, 24 h, higher = more signal, called active from +8 up or from −8 down;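 also: HEK293 cells carrying a splicing-competent luciferase reporter gene; test concentration not given here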
# [5] = target: Fibroblast growth factor 10 (Homo sapiens) (UniProt O15520); test: FGF10 binders on small-molecule microarrays, primary screen, biochemical, small-molecule microarray, 635 nm fluorescence (AID 1102); settings: FGF10 binding, fluorescence 635 nm, higher = more signal
# Fibroblast growth factor 10 (Homo sapiens), sequence (O15520 whole entry, looked up): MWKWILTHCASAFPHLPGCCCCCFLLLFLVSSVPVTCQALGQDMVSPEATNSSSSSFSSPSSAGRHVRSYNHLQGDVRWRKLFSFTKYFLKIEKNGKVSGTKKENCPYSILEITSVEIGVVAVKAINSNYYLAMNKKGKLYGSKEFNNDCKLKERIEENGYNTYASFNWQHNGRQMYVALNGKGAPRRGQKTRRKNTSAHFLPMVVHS
# [6] = tested on: glycogen synthase kinase-3 (GSK3A per assay name; protocol says GSK3B); test: GSK3 binders on small-molecule microarrays, primary screen, biochemical, small-molecule microarray, 635 nm fluorescence, GSK3A (AID 1103); settings: small-molecule microarray binding, fluorescence 635 nm; higher = more signal; also: the record names both GSK3A and GSK3B
# [7] = target: Epidermal growth factor receptor (Homo sapiens) (UniProt P00533); test: EGFR binders on small-molecule microarrays, primary screen, biochemical, small-molecule microarray, 635 nm fluorescence (AID 1104); settings: EGFR binding, higher = more signal;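 also: score merges 667 nm emission intensity with spot signal to noise over triplicate slides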
# Epidermal growth factor receptor (Homo sapiens), sequence (P00533 whole entry, looked up): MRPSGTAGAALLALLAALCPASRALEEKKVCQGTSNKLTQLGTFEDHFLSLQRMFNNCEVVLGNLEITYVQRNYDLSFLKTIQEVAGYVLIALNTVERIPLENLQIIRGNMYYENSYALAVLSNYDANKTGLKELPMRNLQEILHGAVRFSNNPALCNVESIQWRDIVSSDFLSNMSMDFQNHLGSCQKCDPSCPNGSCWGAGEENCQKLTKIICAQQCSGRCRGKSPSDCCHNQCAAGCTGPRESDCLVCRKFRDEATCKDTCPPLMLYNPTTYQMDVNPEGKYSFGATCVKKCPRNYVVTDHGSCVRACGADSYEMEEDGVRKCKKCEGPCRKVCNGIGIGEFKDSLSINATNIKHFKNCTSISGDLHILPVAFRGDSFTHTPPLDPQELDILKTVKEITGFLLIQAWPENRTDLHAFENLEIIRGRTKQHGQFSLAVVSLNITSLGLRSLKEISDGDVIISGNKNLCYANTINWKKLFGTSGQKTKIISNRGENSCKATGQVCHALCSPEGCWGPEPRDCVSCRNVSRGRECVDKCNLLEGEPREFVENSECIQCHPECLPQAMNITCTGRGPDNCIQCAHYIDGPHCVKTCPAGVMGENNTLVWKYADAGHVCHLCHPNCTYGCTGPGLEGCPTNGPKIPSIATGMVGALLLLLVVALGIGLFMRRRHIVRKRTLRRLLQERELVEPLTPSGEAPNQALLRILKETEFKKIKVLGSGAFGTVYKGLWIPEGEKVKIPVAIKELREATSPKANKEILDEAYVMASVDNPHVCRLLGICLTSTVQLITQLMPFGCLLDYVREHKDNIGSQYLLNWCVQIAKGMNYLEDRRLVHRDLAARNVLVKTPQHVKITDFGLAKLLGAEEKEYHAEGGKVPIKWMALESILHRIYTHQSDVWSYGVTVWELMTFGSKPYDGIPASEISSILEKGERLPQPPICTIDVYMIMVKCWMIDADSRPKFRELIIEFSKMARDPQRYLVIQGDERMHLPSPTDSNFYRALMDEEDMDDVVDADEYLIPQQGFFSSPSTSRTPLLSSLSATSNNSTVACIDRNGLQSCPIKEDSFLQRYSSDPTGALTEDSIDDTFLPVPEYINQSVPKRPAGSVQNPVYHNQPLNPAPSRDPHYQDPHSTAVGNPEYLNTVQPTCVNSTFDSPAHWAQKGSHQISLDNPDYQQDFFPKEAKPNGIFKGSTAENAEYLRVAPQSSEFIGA
# [8] = target: Follistatin-related protein 3 (Homo sapiens) (UniProt O95633); test: FSTL3 binders on small-molecule microarrays, primary screen, biochemical, small-molecule microarray, 635 nm fluorescence (AID 1105); settings: FSTL3 binding, higher = more signal;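 also: score merges emission near 667 nm and signal to noise per printed spot across three slides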
# Follistatin-related protein 3 (Homo sapiens), sequence (O95633 whole entry, looked up): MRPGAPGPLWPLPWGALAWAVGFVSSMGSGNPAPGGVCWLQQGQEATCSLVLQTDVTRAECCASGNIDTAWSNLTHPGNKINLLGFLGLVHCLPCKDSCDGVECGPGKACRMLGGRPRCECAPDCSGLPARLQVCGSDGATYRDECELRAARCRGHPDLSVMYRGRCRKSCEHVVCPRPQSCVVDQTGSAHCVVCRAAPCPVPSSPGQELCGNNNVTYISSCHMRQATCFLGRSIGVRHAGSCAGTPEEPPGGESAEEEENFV
# [9] = target: Dickkopf-related protein 1 (Homo sapiens) (UniProt O94907); test: DKK1 binders on small-molecule microarrays, primary screen, biochemical, small-molecule microarray, 635 nm fluorescence scan (AID 1106); settings: DKK1 binding, higher = more signal;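 also: score merges emission near 667 nm with signal to noise over three replicate slides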
# Dickkopf-related protein 1 (Homo sapiens), sequence (O94907 whole entry, looked up): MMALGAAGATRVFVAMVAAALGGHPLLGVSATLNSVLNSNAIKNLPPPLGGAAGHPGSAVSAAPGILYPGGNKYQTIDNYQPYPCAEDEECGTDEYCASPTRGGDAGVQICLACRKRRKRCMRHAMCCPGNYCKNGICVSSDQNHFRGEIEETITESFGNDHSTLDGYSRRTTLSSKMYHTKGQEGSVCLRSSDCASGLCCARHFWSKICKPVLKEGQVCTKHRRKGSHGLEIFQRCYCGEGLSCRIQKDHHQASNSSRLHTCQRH
# [10] = tested on: Inhibin beta A chain (activin A); test: INHBA (activin A) binders on microarrays, primary screen, biochemical, small-molecule microarray, 635 nm fluorescence scan (AID 1107); settings: small-molecule microarray binding, higher = more signal;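 also: mouse activin A protein probed at 4.33 µg/mL on printed slides; score merges bound-protein fluorescence near 667 nm with spot signal-to-noise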
# [11] = tested on: Human papillomavirus type 1a protein E7 (residues 44-93); test: HPV1a E7 fragment binders on microarrays, primary screen, biochemical, small-molecule microarray, residues 44-93, 635 nm fluorescence (AID 1108); settings: small-molecule microarray binding, fluorescence 635 nm; higher = more signal;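 also: E7 fragment applied at 1 µg/mL in TBST for 1 h at 4 C; score combines spot fluorescence with its signal to noise ratio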
# [12] = modulators of HCV replicon luciferase signal, primary screen, HCV replication inhibitor project, Huh7 cells, luciferase reporter (AID 1109); settings: 48 h, higher = more signal;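 also: huh7 hepatoma cells harbouring a luciferase neomycin HCV replicon reporter; luciferase luminescence as measure of HCV replicon replication; test concentration not given here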
# [13] = target: Left-right determination factor 2 (Homo sapiens) (UniProt O00292); test: LEFTY2 binders on small-molecule microarrays, primary screen, biochemical, small-molecule microarray, 635 nm fluorescence scan (AID 1110); settings: LEFTY2 binding, higher = more signal
# Left-right determination factor 2 (Homo sapiens), sequence (O00292 whole entry, looked up): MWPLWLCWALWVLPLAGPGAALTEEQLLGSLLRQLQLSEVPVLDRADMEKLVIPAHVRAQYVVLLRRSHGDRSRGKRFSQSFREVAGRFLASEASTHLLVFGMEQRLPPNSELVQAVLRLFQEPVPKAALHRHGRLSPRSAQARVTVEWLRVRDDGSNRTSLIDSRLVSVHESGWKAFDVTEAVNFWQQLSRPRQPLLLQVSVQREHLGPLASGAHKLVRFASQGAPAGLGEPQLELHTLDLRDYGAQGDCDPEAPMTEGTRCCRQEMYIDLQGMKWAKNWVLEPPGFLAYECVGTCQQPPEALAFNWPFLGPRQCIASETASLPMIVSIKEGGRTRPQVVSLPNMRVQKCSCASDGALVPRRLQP
# [14] = target: Calmodulin-1 (Homo sapiens) (UniProt P0DP23); test: CALM1 binders on microarrays, EGTA buffer, profiling panel, biochemical, small-molecule microarray, Cy5-labelled CALM1 (AID 1111); settings: Cy5-CALM1 binding fluorescence, higher = more signal;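 also: labelled calmodulin applied in Tris saline Tween buffer holding calcium plus EGTA and DTT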
# [15] = target: Calmodulin-1 (Homo sapiens) (UniProt P0DP23); test: calcium-bound CALM1 binders on microarrays, profiling panel, artefact control for SMM control-protein annotation, biochemical, small-molecule microarray, Cy5-labelled CALM1, plus calcium (AID 1112); settings: Cy5-CALM1 binding fluorescence, higher = more signal;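 also: score merges spot fluorescence with signal to noise from triplicate slides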
# [16] = small-molecule microarray binders of probe aWnt5a, primary screen, biochemical, biotinylated probe, 635/667 nm fluorescence (AID 1113); settings: higher = more signal;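 also: score merges 667 nm fluorescence intensity with signal-to-noise per printed feature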
# [17] = small-molecule microarray binders of probe aShh, primary screen, biochemical, biotinylated probe, 635/667 nm fluorescence (AID 1114); settings: higher = more signal;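 also: probe is biotin-labelled aShh protein from a stem cell growth factor screen; measures binding of labelled protein to compounds printed on the slide; score merges feature fluorescence at 667 nm with signal-to-noise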
# [18] = small-molecule microarray binders of probe aNog, primary screen, biochemical, biotinylated probe, 635/667 nm fluorescence (AID 1115); settings: higher = more signal;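 also: probe is biotinylated aNog protein used at 0.15 µg/mL for 1 h at 4 C; z-score combines 667 nm fluorescence of each spot with its signal to noise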
# [19] = target: Torsin-1A-interacting protein 1 (Homo sapiens) (UniProt Q5JTV8); test: LAP1 binders from COS7 cell lysate, primary screen, small-molecule microarray, 635/667 nm fluorescence (AID 1116); settings: COS7-hLAP1 lysate binding, 635 nm fluorescence, higher = more signal
# Torsin-1A-interacting protein 1 (Homo sapiens), sequence (Q5JTV8 whole entry, looked up): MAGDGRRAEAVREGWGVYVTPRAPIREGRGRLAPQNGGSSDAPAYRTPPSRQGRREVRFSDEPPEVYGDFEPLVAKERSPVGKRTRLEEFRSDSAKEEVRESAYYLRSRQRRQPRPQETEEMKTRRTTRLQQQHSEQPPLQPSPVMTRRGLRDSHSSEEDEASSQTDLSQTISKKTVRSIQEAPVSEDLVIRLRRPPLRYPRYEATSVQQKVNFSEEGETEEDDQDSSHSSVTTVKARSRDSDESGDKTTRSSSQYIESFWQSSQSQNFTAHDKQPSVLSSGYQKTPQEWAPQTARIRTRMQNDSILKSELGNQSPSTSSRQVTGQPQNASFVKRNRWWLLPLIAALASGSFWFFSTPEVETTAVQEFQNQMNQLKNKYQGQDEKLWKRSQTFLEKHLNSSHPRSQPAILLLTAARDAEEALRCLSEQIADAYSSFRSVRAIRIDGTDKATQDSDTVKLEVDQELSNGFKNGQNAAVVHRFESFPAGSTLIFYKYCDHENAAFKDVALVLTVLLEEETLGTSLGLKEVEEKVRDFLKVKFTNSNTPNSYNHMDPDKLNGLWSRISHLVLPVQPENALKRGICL
# [20] = target: Alpha-bungarotoxin (Bungarus multicinctus) (UniProt P60615); test: alpha-bungarotoxin binders on microarray, profiling panel, artefact control for SMM control protein annotation, biochemical, small-molecule microarray, Alexa647 label, 635/667 nm fluorescence (AID 1117); settings: alpha-BTX-A647 binding fluorescence, higher = more signal
# Alpha-bungarotoxin (Bungarus multicinctus), sequence (P60615 whole entry, looked up): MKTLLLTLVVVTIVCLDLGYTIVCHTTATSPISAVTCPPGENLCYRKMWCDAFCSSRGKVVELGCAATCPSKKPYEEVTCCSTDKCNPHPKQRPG
Compound,composite z-score [1],composite z-score [2],composite z-score [3],z-score [4],composite z-score [5],composite z-score [6],composite z-score [7],composite z-score [8],composite z-score [9],composite z-score [10],composite z-score [11],z-score [12],composite z-score [13],composite z-score [14],composite z-score [15],composite z-score [16],composite z-score [17],composite z-score [18],composite z-score [19],composite z-score [20]
CC(C)OC(=O)C=C1C[C@@H](c2cccc(Cl)c2)O[C@@H](c2cccc(Cl)c2)O1,1.31,0.471,1.11,1.35 (inactive),0.31,0.651,-1.18,-0.901,-1.42,1.24,0.597,-0.825,-0.869,1.39,1.05,-0.0735,-0.0035,-0.43,1.58,0.381
O=C1O[C@@H](c2ccccc2)[C@@H](c2ccccc2)N2[C@@H](c3ccc(OCCO)cc3)[C@]3(C(=O)Nc4ccc(C#CC5=CCCCC5)cc43)[C@@H](C(=O)N3CCCCCCC3)[C@H]12,1.66,2.71,1.43,-0.447 (inactive),1.32,1.33,1.71,1.58,2.08,1.91,1.45,-1.58,1.59,2.33,1.14,1.21,2.92,3.02,4.33,2.54
CC(c1ccccc1)C(O)C1C=CC2C(=O)N(C)C(=O)C2N1NC(=O)OC(C)(C)C (stereo not given),1.16,0.354,0.488,1.18 (inactive),1.02,1.28,0.469,0.907,0.237,0.633,0.664,0.658,-0.0606,2.55,0.265,0.0377,-0.273,1.54,2.11,1.29
COC(=O)[C@@]1(Cc2ccc(OC)cc2)[C@H]2c3cc(C(=O)N(C)C)n(Cc4ccc(C(F)(F)F)nc4)c3C[C@H]2CN1C(=O)c1ccccc1,0.707,1.15,0.784,-1.59 (inactive),0.081,-0.178,0.189,-0.015,-0.557,0.663,0.714,-0.657,-0.0595,0.705,0.199,0.17,0.413,0.18,1,-0.173
Cc1ccc(C2C3C(=O)CC4C(=O)N(c5ccccc5)C(=O)C4C3CN2S(=O)(=O)c2ccc(C)cc2)cc1 (stereo not given),0.0792,1.24,1.05,0.495 (inactive),0.924,0.816,0.381,0.773,0.112,0.385,0.808,-0.418,0.0699,1.33,0.531,0.374,0.343,-0.308,1.66,0.644
O=C1OCCC=C[C@H]2OC34C=CCN(CCN5CCOCC5)C(=O)[C@H]3N(CCCCCO)C(=O)[C@@H]4C12 (stereo not given in full),1.44,-0.235,-0.111,-0.78 (inactive),-0.35,0.454,-0.509,-0.379,-0.041,-0.309,0.57,0.305,-0.529,0.667,-0.836,-0.147,-0.237,-0.103,2.24,1.88
O=C1C2C=CC(C(O)c3ccc4c(c3)OCO4)N(Nc3ccc([N+](=O)[O-])cc3)C2C(=O)N1c1ccccc1 (stereo not given),1.73,-0.0669,-0.162,-0.0322 (inactive),0.67,0.675,0.342,0.381,0.207,0.278,1.12,-0.133,0.219,-0.182,-0.429,-0.0445,-0.0968,-0.418,-0.181,0.177
C=CCN(Cc1ccccc1)C(=O)C(c1cccs1)N(C(=O)/C=C\C(=O)O)c1ccc(CCOCCO)cc1 (stereo not given),1.33,-0.291,0.486,-1.2 (inactive),-2.15,-1.28,-1.43,-1.27,-2.18,-0.753,-0.774,0.386,-2.57,-0.722,0.665,-0.191,-0.138,-0.242,-0.678,-1.84
COc1ccc([Si](C)(C)[C@H]2[C@H](CCn3cc([C@H](O)c4ccccc4)nn3)O[C@@]3(C(=O)N(C)c4ccccc43)[C@@H]2C)cc1,1.17,-0.0149,0.376,1.11 (inactive),-0.133,-0.621,-0.55,-0.165,-0.529,0.209,-0.455,-2.37,-0.759,0.418,0.947,-0.119,-0.0793,-0.266,-0.773,-0.909
COCCOC(=O)N1C(=O)[C@@]2(c3ccccc31)[C@H](c1ccc(OCCO)cc1)N1[C@H](c3ccccc3)[C@H](c3ccccc3)OC(=O)[C@H]1[C@@H]2C(=O)N1CCc2cc(OC)c(OC)cc2C1,1.53,0.305,0.232,-1.02 (inactive),1.29,1.3,0.738,1.42,0.476,0.355,1.16,-2.15,1.03,1.2,0.0721,-0.001,0.0141,0.603,0.977,2.23
Cc1c(NC(=O)/C(C#N)=C/c2cccc([N+](=O)[O-])c2)c(=O)n(-c2ccccc2)n1C,0.141,-0.123,-0.413,-0.911 (inactive),0.455,0.797,0.53,0.53,0.561,0.107,0.785,-1.44,0.285,0.619,-0.249,-0.0819,-0.0793,-0.346,0.38,0.0071
